The values below come from PubChem BioAssay AID1851 (National Center for Advancing Translational Sciences (NCATS), 2009).

Several values for one entry are separate records, joined by “and”; a condition that tells them apart may be missing. Identical values can stand only once. Among all 16,000 compounds or so, about 2,600 (16%) were called active. Roughly 20% stayed inconclusive and do not appear here. Not all results are given here. Unmarked numbers belong to inactive results. The call rests on the fitted dose curve; in most records, active means well fitted curve in the direction sought with a large enough effect; inconclusive means small, poorly fitted or top-dose-only effect, or effect the other way; inactive means no such curve, though single readings can be large or run the other way.
On the % scale 0 is the no-effect control and ±100 the full control effect.

The target of this assay is Cytochrome P450 2D6 (Homo sapiens) (UniProt P10635). The assay can be described thus: Cytochrome panel assay with activity outcomes. As to conditions: recombinant CYP, pro-luciferin dealkylation, luminescence, p450-cyp2d6; series mostly up to 57.1 µM.
Sequence of Cytochrome P450 2D6 (Homo sapiens) (P10635 whole entry, looked up): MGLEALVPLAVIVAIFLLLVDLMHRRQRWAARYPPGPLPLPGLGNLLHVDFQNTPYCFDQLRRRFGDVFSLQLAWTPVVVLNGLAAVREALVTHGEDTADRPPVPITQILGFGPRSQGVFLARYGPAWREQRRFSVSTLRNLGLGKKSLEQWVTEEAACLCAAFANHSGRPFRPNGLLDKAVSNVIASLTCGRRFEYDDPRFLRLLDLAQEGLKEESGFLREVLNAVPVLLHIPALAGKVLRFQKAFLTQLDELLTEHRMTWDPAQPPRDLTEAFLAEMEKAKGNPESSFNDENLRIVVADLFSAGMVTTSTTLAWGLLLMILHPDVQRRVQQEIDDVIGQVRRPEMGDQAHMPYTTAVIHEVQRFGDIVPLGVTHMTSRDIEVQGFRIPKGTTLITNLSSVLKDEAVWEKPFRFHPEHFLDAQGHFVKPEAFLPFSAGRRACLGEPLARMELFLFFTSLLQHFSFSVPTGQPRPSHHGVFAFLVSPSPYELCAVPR
For the compound `C[C@]12CC[C@H]3c4ccc(OC[C@H]5CO5)cc4CC[C@H]3[C@H]1CC[C@@H]2O`, the activity, negative = inhibition is -13.3% [at 11.4 µM].

`CCn1nnnc1SCC(=O)NC1CCCC1`: the AC50 result was “inactive”.

In the case of `CC(C)(C)c1cc2cccnc2n1Cc1cccc(F)c1`, the AC50 is 1.26 µM (active).

`CNCCCCCCCCSc1nc(C(C)C)ccc1C(=O)c1cccs1`: the AC50 was 0.00631 µM (active).

Consider `COc1cccc(-c2nc(NC3CCNCC3)c3ccccc3n2)c1`, for which the AC50 result was “inactive”.

As for `CC(=O)Nc1c(C(=O)N2CCOCC2)cnn1-c1ccc(C)c(C)c1`, the AC50 entry was “inactive”.

Regarding `CCOC(=O)c1c(-c2ccccc2)nc2ccccn12`, the AC50 result is “inactive”.

For the compound `CN(Cc1ccco1)c1cc(-c2cccc(C#N)c2)ncn1`, the AC50 entry was “inactive”.

Turning to `CCOC(=O)C(C)n1cnc2c(oc3ccccc32)c1=O` (stereo unspecified), the AC50 result was “inactive”.

Consider `CC(C)(C)NS(=O)(=O)c1ccc(NC(=O)C(Sc2ccccc2)c2ccccc2)cc1` (stereo unspecified), for which the concentration at half-maximal activity (AC50) was 3.55 µM (active).

`COc1cccc(CNC(=O)C2CCN(S(=O)(=O)N3CCCCC3)CC2)c1`: the AC50 result was “inactive”.

Regarding `CC(C)NC[C@H](O)c1cc(O)cc(O)c1`, the AC50 result was “inactive”.

Regarding `O=S(=O)(O)[C@@H](c1ccccc1)[C@@H](O)c1ccccc1`, the activity, negative = inhibition is 4.68% [at 11.4 µM].

For `C[C@@](Cc1ccc(O)c(O)c1)(NN)C(=O)O`, the AC50 result was “inactive”.

As for `COC(=O)C/C=C\[C@@H](C)[C@@H](CO)NS(=O)(=O)c1ccc(C)cc1`, the activity, negative = inhibition is -2.05% [at 11.4 µM].

Consider `CCOc1ccc(Cl)cc1CNCCNCCO`, for which the AC50 was 11.2 µM (active).

`Cc1cc2c(nc1C)CCCN2CC(O)CN1CCCc2nc(C)c(C)cc21`: the activity, negative = inhibition was -7.07% [at 11.4 µM].

For `CCOc1ccc(-n2ccnc2SCC(=O)Nc2nnc(CC)s2)cc1`, the AC50 entry is “inactive”.

For the compound `O=C(c1cccc(F)c1)N1CCC2(CC1)CCN(C(c1ccccc1)c1ccccc1)CC2`, the AC50 is 3.16 µM (active).

For the compound `O=C(c1cc(C(F)(F)F)cc(C(F)(F)F)c1)N1CCC[C@@]2(CCN(Cc3nccs3)C2)C1`, the AC50 entry is “inactive”.

As to `CCCC(=O)Nc1nc(C(=O)OCC)cs1`, the AC50 entry was “inactive”.

Turning to `Cc1ccc(C)c(N/C(N)=N/c2nc(C)cc(C)n2)c1`, the AC50 was 0.794 µM (active).

With `O=C(CN1CCN(C2CCCCC2)CC1)NCCC1=CCCCC1`, the AC50 is 15.8 µM (active).

On to `O=C(CN1CCN(Cc2ccccc2)CC1)c1ccc(Br)cc1`, for which the half-maximal activity concentration (AC50) is 1.41 µM (active).

For `CCOC(=O)CSc1n[nH]c(NC(=O)c2cccc(C)c2)n1`, the AC50 result was “inactive”.

Regarding `COC(=O)[C@H]1C[C@@H]1[C@H](NC(=O)OCc1ccccc1)c1ccccc1`, the AC50 entry was “inactive”.

Consider `O=C1C(=O)N(c2cccc(Cl)c2)C(c2ccccc2[N+](=O)[O-])/C1=C(\O)c1ccccc1` (stereo unspecified), for which the AC50 entry is “inactive”.

Turning to `Clc1ccc(-c2ccnc(Oc3cc(Cl)ccc3Cl)n2)cc1`, the AC50 entry was “inactive”.

As to `Cc1cnc(C(=O)OCC(=O)NC(C)C)cn1`, the AC50 entry was “inactive”.

With `COc1ccc(/C=C(/NC(C)=O)C(=O)O)cc1`, the AC50 entry was “inactive”.

For the compound `COC(=O)c1sc2ncccc2c1OCc1c(Cl)cccc1Cl`, the AC50 result is “inactive”.

On to `CC(NC(=O)CCSc1nc(-c2ccc3c(c2)OCO3)cc(C(F)(F)F)n1)c1ccccc1` (stereo unspecified), for which the half-maximal activity concentration (AC50) is 1 µM (active).

As for `COCCn1c(=O)c(-c2cc(F)cc(F)c2)nc2cnc(N3CCOCC3)nc21`, the AC50 result was “inactive”.

On to `CON(C)C(=O)c1nnc2c3ccccc3n(S(=O)(=O)c3ccc(C)cc3)c2n1`, for which the activity, negative = inhibition was -3.04% [at 11.4 µM] and -5.32% [at 11.4 µM].

As to `CCC(=O)Nc1nnc(C(C)(C)C)s1`, the AC50 result was “inactive”.

As for `COCCn1c(=O)c(-c2ccc(F)cc2)nc2cnc(Oc3ccccc3)nc21`, the AC50 entry was “inactive”.

As to `O=C(O)CCCCCn1c(SCC(=O)N2CCCC2)nc2ccsc2c1=O`, the AC50 result was “inactive”.

On to `O=[N+]([O-])c1ccc(N2CCN(CCOc3nonc3-c3ccccc3)CC2)c(Cl)c1`, for which the AC50 was 0.112 µM (active).

With `O=c1c(-c2ccccc2)nc2cnc(N3CCOCC3)nc2n1C[C@H]1CCCO1`, the AC50 entry was “inactive”.

As to `O=C(c1ccco1)N1CCN(C(=O)C2(S(=O)(=O)c3ccc(Cl)cc3)CC2)CC1`, the AC50 result was “inactive”.

Take `O=S(=O)(c1ccccc1)N1CCC2(CCCN(Cc3ccncc3)C2)CC1`: the AC50 was 1 µM (active).

Take `CNC(=O)Oc1ccc2c(c1)[C@@]1(C)CCN(C)[C@@H]1N2C`: the AC50 is 1.26 µM (active) and 631 nM (active).

Take `Nc1nc2c(ncn2COC(CO)CO)c(=O)[nH]1`: the AC50 entry was “inactive”.

As to `O=C(NCCc1cccs1)C1CC(c2c(Cl)cccc2Cl)=NO1` (stereo unspecified), the half-maximal activity concentration (AC50) is 5.01 µM (active).

Regarding `Cc1sc2nc(SCC(=O)C(C)(C)C)n(Cc3ccco3)c(=O)c2c1C`, the AC50 result was “inactive”.

As for `CCN1CCCC1CNC(=O)C(=O)Nc1ccc(OC)cc1` (stereo unspecified), the AC50 entry is “inactive”.

For `O=C(CNS(=O)(=O)c1ccc(Br)s1)N1CCC(N2CCCCC2)CC1`, the AC50 is 12.6 µM (active).

As for `Cn1c(N/N=C/c2c[nH]c3ccccc23)nc2ccccc21`, the AC50 is 7.94 µM (active).

Consider `Cc1ccccc1-c1cc(NCCN2CCOCC2)ncn1`, for which the AC50 result is “inactive”.

With `C=C(NC(=O)C(=C)NC(=O)c1csc(C2=N[C@@H]3c4csc(n4)[C@@H]4NC(=O)c5csc(n5)[C@@H]([C@](C)(O)[C@H](C)O)NC(=O)[C@@H]5CSC(=N5)/C(=C/C)NC(=O)[C@@H]([C@H](C)O)NC(=O)c5csc(n5)[C@]3(CC2)NC(=O)[C@@H](C)NC(=O)C(=C)NC(=O)[C@@H](C)NC(=O)[C@@H]([C@@H](C)CC)N[C@H]2C=Cc3c([C@H](C)O)cc(nc3[C@@H]2O)C(=O)O[C@H]4C)n1)C(N)=O`, the AC50 entry was “inactive”.

For `O=C(NCC(c1cccnc1)N1CCOCC1)Nc1ccccc1` (stereo unspecified), the AC50 entry is “inactive”.

For the compound `O=C(C1CCN(S(=O)(=O)c2cccc3nsnc23)CC1)N1CCN(c2ccccc2F)CC1`, the AC50 entry was “inactive”.

As to `COc1cccc([C@@H]2Oc3ccc(OC)cc3/C(=N/O[C@@H](C)c3cn([C@H]4COC[C@H]4O)nn3)[C@@H]2O)c1`, the activity, negative = inhibition was -18.2% [at 11.4 µM].

Turning to `Cc1nonc1NC(=O)OCCN1CCOC1=O`, the AC50 result was “inactive”.

As to `Nc1ccc(C(=O)N/N=C/c2ccccc2)cc1`, the AC50 result is “inactive”.

As for `CCOc1ccc(OCCOc2ncnc3ccccc23)cc1`, the AC50 result is “inactive”.

Regarding `C[C@@H]1Oc2ccc(C(=O)C[C@@H](C(=O)O)c3ccc4c(c3)OCO4)cc2O1`, the activity, negative = inhibition is -15.2% [at 11.4 µM].

As to `O=C(Nc1cccc(OC(=O)c2cccnc2)c1)c1cccnc1`, the AC50 entry is “inactive”.

Take `Cc1ccc(C)c(NC(=O)C2(C)CC3c4ccccc4C2c2ccccc23)c1` (stereo unspecified): the AC50 was 0.2 µM (active).

Take `O=C(O)[C@H]1CCCN(CCC=C(c2ccccc2)c2ccccc2)C1`: the AC50 result was “inactive”.

As for `Cc1cc(C)n(-c2ccc(C(=O)Nc3cc(C(F)(F)F)ccc3N3CCOCC3)cc2)n1`, the AC50 result was “inactive”.

As for `COC(=O)NCC(c1cccnc1)N1CCN(c2ccccc2OC)CC1` (stereo unspecified), the AC50 entry was “inactive”.

As for `COC(=O)c1c(C)[nH]c(O)c1C=Nc1ccc(C(C)C)cc1`, the AC50 entry is “inactive”.

For `CC(C)CN(CC(C)C)S(=O)(=O)N1CCC(C(=O)NCc2ccc(F)cc2)CC1`, the AC50 result is “inactive”.

Take `COc1ccc(CNc2ccnc(-c3cccnc3)n2)c(OC)c1`: the half-maximal activity concentration (AC50) is 10 µM (active).

As for `Cc1nc2ccccn2c1/C(O)=C1\C(=O)C(=O)N(CCCn2ccnc2)C1c1ccncc1` (stereo unspecified), the AC50 result is “inactive”.

Turning to `COc1cccc(-c2cc(C(F)(F)F)n3ncc(S(=O)(=O)c4ccccc4)c3n2)c1`, the AC50 entry was “inactive”.

With `COC(=O)CN(c1ccc(OC)cc1)S(=O)(=O)c1c(C)noc1C`, the AC50 entry was “inactive”.

Consider `Cc1ccc(C(=O)C2CCNCC2)cc1`, for which the half-maximal activity concentration (AC50) was 1.41 µM (active).

Consider `CCN1C(=O)c2cccc3c(NC(=O)c4cccc(N5C(=O)CCC5=O)c4)ccc1c23`, for which the AC50 entry was “inactive”.

For the compound `CCOC(=O)N1CCC(NC(=O)CCC(=O)N2CC(C)Oc3ccc(C)cc32)CC1` (stereo unspecified), the AC50 result was “inactive”.

In the case of `C#CCCCO/N=C1/C[C@@H](O)[C@@H](O)[C@@H]2[C@@H]3C(=O)N(C4CCCCC4)C(=O)[C@H]3CC[C@@H]12`, the activity, negative = inhibition is 13% [at 11.4 µM].

As for `C/C(=C/C(=O)NCc1ccccc1)C(=O)O`, the AC50 entry was “inactive”.

In the case of `Cc1cc(C)nc(NC(=O)c2cccc([N+](=O)[O-])c2C)n1`, the AC50 entry is “inactive”.

As for `Cc1nc(Sc2ccccc2)c(C#N)cc1-c1ccccc1`, the AC50 result is “inactive”.

As to `COC(=O)CNC(c1ccccc1Cl)c1cc(Br)ccc1NC(=O)CCN1CCOCC1` (stereo unspecified), the AC50 entry was “inactive”.

Take `CCOC(=O)CC(NC(=O)c1ccco1)c1ccc(OC)cc1` (stereo unspecified): the AC50 entry was “inactive”.

In the case of `CCN(C(=O)Cn1c(=O)oc2ccccc21)c1cccc(C(F)(F)F)c1`, the AC50 entry is “inactive”.

In the case of `Cc1ccccc1OCCCN1CCCC1`, the AC50 was 14.1 µM (active).

Regarding `COc1ccc(C2=CSC(/N=C/c3ccc(F)cc3)=NN2)cc1`, the AC50 result was “inactive”.

Consider `Cc1ccc(C)c(/C(O)=C2/C(=O)C(=O)N(CCN3CCOCC3)C2c2ccco2)c1` (stereo unspecified), for which the AC50 result was “inactive”.

`Cc1cc(N2C(=O)C(O)=C(C(=O)c3ccco3)C2c2ccc(O)cc2)no1` (stereo unspecified): the AC50 entry was “inactive”.

For the compound `Cc1cc(C(=O)OCC(=O)NCCC(C)C)c2ccccc2n1`, the AC50 entry was “inactive”.

Turning to `Nc1ccc(S(=O)(=O)NC(=O)c2ccccc2)cc1`, the activity, negative = inhibition is 10.2% [at 25.6 µM].

For `COc1ccc(O[C@H]2C=C[C@@H](c3ccccc3)O[C@@H]2CO/N=C(\C)CCN2CCc3nc(-c4ccccc4)c(-c4ccccc4)cc3C2)cc1`, the activity, negative = inhibition is -14.1% [at 11.4 µM].

As for `O=c1nc(N2CCOCC2)ccn1-c1nc(-c2ccccc2)oc1-c1ccccc1`, the AC50 result was “inactive”.

With `Cc1onc(-c2c(Cl)cccc2Cl)c1C(=O)Nc1ccc2c(c1)OCO2`, the half-maximal activity concentration (AC50) was 7.08 µM (active).

Take `CCOc1ccc(C(=O)Nc2ccc(NC(=O)c3ccco3)c(Cl)c2)cc1Br`: the AC50 entry is “inactive”.

Turning to `Cc1ccc(C(=O)NC(=S)Nc2ccc(S(=O)(=O)N3CCN(C)CC3)cc2)cc1`, the AC50 entry is “inactive”.

Turning to `CCOc1ccc(N2C(=O)CN=C2Nc2ccccc2F)cc1`, the AC50 entry is “inactive”.

For `NC(=S)Nc1cc2ccccc2c2ccccc12`, the AC50 is 28.2 µM (active).

Regarding `Cc1cc(C)cc(-n2nnnc2SCC(=O)Nc2nc(-c3ccc(Cl)cc3)cs2)c1`, the AC50 entry is “inactive”.

Regarding `O=C1c2cccnc2C(=O)N1Cc1ccc(F)cc1`, the AC50 entry was “inactive”.

`Cc1cc(N2CCN(C)CC2)nc2ccc(NC(=O)CCC(=O)NCc3ccco3)cc12`: the AC50 entry was “inactive”.

Regarding `COc1ccc(NC(=O)CN(C)S(=O)(=O)c2ccc(Cl)cc2)c([N+](=O)[O-])c1`, the AC50 result is “inactive”.

Turning to `c1ccc(CNc2ncnc3ccc(-c4cccnc4)cc23)cc1`, the half-maximal activity concentration (AC50) was 10 µM (active).

Turning to `Nc1ccccc1Nc1ccccc1`, the AC50 is 22.4 µM (active).

As for `COc1cccc([C@@H]2Oc3ccc(OC)cc3/C(=N/OC[C@@H](C)[C@H](OCc3ccccc3)C(C)C)[C@@H]2O)c1`, the activity, negative = inhibition was 0.0498% [at 11.4 µM].

With `CCC(C)NC(=O)C1CC(c2ccc(OC)cc2)=NO1` (stereo unspecified), the AC50 result was “inactive”.

For `COc1ccc(C(=O)Nc2nc3c(s2)Cc2cc(OC)ccc2-3)cc1`, the AC50 result is “inactive”.

With `COc1ccc(Oc2ncc3nc(C)c(=O)n(C[C@H]4CCCO4)c3n2)cc1`, the AC50 result was “inactive”.
